Assay results reported in PubChem BioAssay.
Activity calls are given as the source filed them.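 The calls were made as follows, unless noted: active = fluorescence slope after compound addition differing from the mean of all screened samples at 99.7% confidence, in either direction; inactive = the rest.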

How the values were obtained:
[1] = inhibitors of TNFa-induced NFkB p65 translocation, primary screen, imaging, HUVEC, MLSMR starter and 10KST1 sets (AID 438;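 active = inhibition above 20% together with a positive visual image hit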;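 also: compound added about 3h40 before a 20 min TNFalpha stimulation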;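 as to inhibition: signal is the nuclear over cytoplasmic p65 intensity ratio per well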); details: HUVEC TNFa-induced p65 nuclear translocation; cell count: measured here: nuclei count (cytotoxicity indicator), at 2.08 µM; inhibition: at 2 µM, stronger effect = higher value, 0% TNFa-plus-vehicle, 100% no-TNFa wells
[2] = reduction of polyQ htt aggregates in cells – imaging, exon1htt(103Q)mCFP cells, high-content imaging, primary screen (AID 483;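 active = visual image review flags a hit and inhibition of aggregation exceeds 20%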;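 also: compound exposure lasted 3 days before fixation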;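 as to nuclei count: percent of the per-plate median nuclei count of sample wells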); details: exon1htt(103Q)mCFP cell line, aggregate imaging, at 2 µM; inhibition of aggregation: stronger effect = higher value; nuclei count: measured here: cell count, toxicity
[3] = endothelial E-selectin expression blockers – imaging, HUVEC, immunofluorescence, MLSMR starter and 10KST1 sets, primary screen (AID 487;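 active = visually confirmed hit in the image check and inhibition above 20%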;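 as to inhibition: signal is fraction of cell area covered by stained E-selectin grains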;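 as to nuclei count: 100% = median nuclei count of all wells on the same plate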); details: HUVEC TNFalpha-induced E-selectin immunofluorescence imaging, at 2 µM; inhibition: stronger effect = higher value; nuclei count: measured here: cell number, toxicity
[4] = target: Voltage-gated potassium channel subunit beta-2 (Rattus norvegicus) (UniProt P62483); assay: inhibitors of rat Kvbeta2 reductase activity – biochemical, NADPH fluorescence, primary screen (AID 622;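 active = fluorescence slope higher than the sample average by over 3 SD, cut at about -0.22 in these data, passing the limit was not always enough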;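 also: slope of raw intensity against log time taken from 70 to 1610 s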); details: recombinant KvBeta, 4-cyanobenzaldehyde reduction, at 10 µM, stronger effect = higher value
[5] = target: Voltage-gated potassium channel subunit beta-2 (Rattus norvegicus) (UniProt P62483); assay: enhancers of rat Kvbeta2 NADPH turnover – biochemical, NADPH fluorescence, primary screen (AID 623;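 active = NADPH fluorescence slope more negative than the mean of all samples by about 3 SD, 99.7% confidence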;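 also: fluorescence intensity change per second fitted from 20 to 320 s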); details: Recombinant KvBeta, NADPH fluorescence decrease slope, 10 min; at 10 µM; stronger effect = lower value
[6] = target: Alpha-2C adrenergic receptor (Homo sapiens) (UniProt P18825); assay: compounds altering alpha2C-coupled GIRK flux – cell-based, HEK293 alpha2C/GIRK1/2, thallium flux, primary screen (AID 624); details: thallium flux BTC fluorescence, at 10 µM, actives lie on both sides;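 also: slope of fluorescence ratio to pre-addition baseline per second over 15 to 24 s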
[7] = blockers of RIG-like receptor reporter activation – cell-based, Sendai virus stimulus, luciferase, 10K MLSCN set, TLR/RLR signaling modifier project, primary screen (AID 602276;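 active = inhibition at or above 50% at 10 µM; inactive = inhibition below 50%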;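 also: firefly luciferase from ISG56 promoter only with Renilla not read in this screen; 0% = Sendai virus plus DMSO and 100% = medium plus DMSO without virus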); details: HEK293 RL24 IRF3 luciferase reporter, at 10 µM, stronger effect = higher value
[8] = TLR3 IRF3 reporter activation blockers – cell-based, poly I:C stimulus, luciferase, 10K MLSCN set, primary screen (AID 602277;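 active = inhibition of the reporter signal at or above 50%; inactive = inhibition below 50%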); details: HEK293-TLR3 RL24 IRF3 luciferase reporter, at 10 µM, stronger effect = higher value

Voltage-gated potassium channel subunit beta-2 (Rattus norvegicus), sequence (P62483 whole entry, looked up): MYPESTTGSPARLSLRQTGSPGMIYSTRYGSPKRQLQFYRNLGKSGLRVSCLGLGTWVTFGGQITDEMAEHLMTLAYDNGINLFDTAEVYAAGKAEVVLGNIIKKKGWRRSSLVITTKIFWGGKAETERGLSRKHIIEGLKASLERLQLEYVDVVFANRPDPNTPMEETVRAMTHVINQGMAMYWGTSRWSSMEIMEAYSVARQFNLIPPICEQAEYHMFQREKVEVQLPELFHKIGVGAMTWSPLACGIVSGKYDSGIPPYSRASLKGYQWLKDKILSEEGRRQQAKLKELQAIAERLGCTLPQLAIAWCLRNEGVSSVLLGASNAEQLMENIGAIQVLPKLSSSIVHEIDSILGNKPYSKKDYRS
Alpha-2C adrenergic receptor (Homo sapiens), sequence (P18825 whole entry, looked up): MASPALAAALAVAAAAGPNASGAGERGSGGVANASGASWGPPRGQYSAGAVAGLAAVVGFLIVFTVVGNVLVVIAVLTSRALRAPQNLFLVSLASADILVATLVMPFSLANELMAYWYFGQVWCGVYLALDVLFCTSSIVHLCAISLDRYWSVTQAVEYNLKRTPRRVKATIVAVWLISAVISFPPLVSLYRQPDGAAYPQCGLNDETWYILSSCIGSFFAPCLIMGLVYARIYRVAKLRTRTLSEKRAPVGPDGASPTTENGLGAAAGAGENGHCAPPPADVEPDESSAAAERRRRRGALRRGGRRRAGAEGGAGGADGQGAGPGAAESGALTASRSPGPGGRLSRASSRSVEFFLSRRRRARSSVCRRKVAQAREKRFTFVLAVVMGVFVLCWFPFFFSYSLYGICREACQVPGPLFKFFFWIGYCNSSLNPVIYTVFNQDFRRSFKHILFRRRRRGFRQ

| SMILES | cell count [1] | inhibition [1] | inhibition of aggregation [2] | nuclei count [2] | inhibition [3] | nuclei count [3] | fluorescence slope [4] | NADPH fluorescence slope [5] | slope [6] | inhibition [7] | inhibition [8] |
| --- | --- | --- | --- | --- | --- | --- | --- | --- | --- | --- | --- |
| CC(C)CC(OC(=O)c1cccs1)C(=O)NCc1ccco1 (stereo not drawn) | 364 | 19.1% (inactive) | -9% (inactive) | 91.6% | 2.7% (inactive) | 106% | -0.425 (inactive) | -2.5e-05 (inactive) | 0.00495 (inactive) | 6.99% (inactive) | 11.5% (inactive) |
| COc1ccc2nc(NC(=O)c3ccoc3C)sc2c1 | 362 | 1.4% (inactive) | -11.6% (inactive) | 106% | -75.7% (inactive) | 118% | -0.38 (inactive) | -2.2e-05 (inactive) | 0.00322 (inactive) | -30.4% (inactive) | -105% (inactive) |
| CC(=O)c1c(C)oc2ccc(NS(=O)(=O)c3ccc(O)c(C(=O)O)c3)cc12 | 380 | 8.9% (inactive) | -7.5% (inactive) | 108% | -5.6% (inactive) | 112% | -0.576 (inactive) | -2.5e-05 (inactive) | 0.00663 (inactive) | 7.79% (inactive) | 19.3% (inactive) |
| Cc1cc(Nc2ccccc2N2CCOCC2)n2ncnc2n1 | 226 | 2% (inactive) | 13.7% (inactive) | 89% | -16.1% (inactive) | 97% | -0.588 (inactive) | 7.3e-06 (inactive) | 0.00567 (inactive) | 21.9% (inactive) | 44.1% (inactive) |
| COCCn1c(CN2CCN(c3cccc(Cl)c3)CC2)nc2c1c(=O)n(C)c(=O)n2C | 712 | -6.3% (inactive) | 5.4% (inactive) | 99.5% | -24.9% (inactive) | 120% | -0.582 (inactive) | -4e-05 (inactive) | 0.00601 (inactive) | 12.7% (inactive) | 15.3% (inactive) |
| O=C1CCn2nc(-c3ccc(Cl)cc3)cc2N1 | 557 | -0.5% (inactive) | -106% (inactive) | 1.2% | -66.1% (inactive) | 118% | -0.601 (inactive) | -3.8e-05 (inactive) | 0.00658 (inactive) | -20.1% (inactive) | -53% (inactive) |
| Cc1nc(CCNS(=O)(=O)c2cccs2)cs1 | 371 | -4.4% (inactive) | 6.9% (inactive) | 108% | -20.4% (inactive) | 102% | -0.566 (inactive) | 2.6e-05 (inactive) | 0.00608 (inactive) | -9.77% (inactive) | -22.4% (inactive) |
| COc1ccc(OC)c(C2C(C(=O)Nc3cccnc3)=C(C)NC3=C2C(=O)CCC3)c1 (stereo not drawn) | 353 | -7% (inactive) | 2.3% (inactive) | 103% | -64% (inactive) | 131% | -0.379 (inactive) | 2.2e-05 (inactive) | 0.00554 (inactive) | 3.04% (inactive) | 25% (inactive) |
| CCOC(=O)C(CC)Sc1nc2c(c(=O)[nH]c(=O)n2C)n1C/C=C(/C)Cl (stereo not drawn) | 775 | -12.9% (inactive) | 18% (inactive) | 96.3% | 18.5% (inactive) | 106% | -0.601 (inactive) | -6.7e-05 (inactive) | 0.00361 (inactive) | 14.5% (inactive) | 19.1% (inactive) |
| CCc1nnc2sc(-c3cc(-c4ccccc4)nc4ccccc34)nn12 | 267 | 5.4% (inactive) | 7.4% (inactive) | 87% | 3.3% (inactive) | 90.4% | -0.436 (inactive) | 2.9e-06 (inactive) | 0.00312 (inactive) | 8.15% (inactive) | 26.8% (inactive) |
| Cc1c(C(=O)N2CCN(c3ccccc3)CC2)sc2ncnc(N3CCN(c4ccccc4)CC3)c12 | 613 | 6.2% (inactive) | 9.7% (inactive) | 107% | -70.4% (inactive) | 127% | -0.445 (inactive) | -1.1e-05 (inactive) | 0.00705 (inactive) | 7.72% (inactive) | 4.87% (inactive) |
| COc1ccc(C(=O)N2CCN(C3CCC(c4ccccc4)CC3)CC2)cc1OC (stereo not drawn) | 420 | -1.3% (inactive) | 20.2% (inactive) | 88.1% | 43.2% (inactive) | 83.9% | -0.436 (inactive) | -5.4e-05 (inactive) | 0.00292 (inactive) | 7.44% (inactive) | 17.6% (inactive) |
| Cc1c(C)n(C)c2ccc(C(=O)NCc3cccs3)cc12 | 461 | -9.2% (inactive) | 19.4% (inactive) | 83.8% | 11.8% (inactive) | 93.5% | -0.505 (inactive) | -3e-05 (inactive) | 0.00486 (inactive) | -5.31% (inactive) | -32.8% (inactive) |
| O=C(NCc1ccc(F)cc1)c1cc2ccccn2n1 | 589 | 4.4% (inactive) | 6% (inactive) | 97% | -1% (inactive) | 107% | -0.601 (inactive) | -3.6e-05 (inactive) | 0.00683 (inactive) | 1.23% (inactive) | -17.7% (inactive) |
| Cc1ccc2c(c1)C(O)(CC(=O)c1ccc3c(c1)OCO3)C(=O)N2 (stereo not drawn) | 671 | 9.5% (inactive) | -46.3% (inactive) | 93.9% | 16.8% (inactive) | 93.3% | -0.511 (inactive) | -5e-05 (inactive) | 0.00523 (inactive) | 0.102% (inactive) | 23% (inactive) |
| Cc1cc2nc(C3CCN(CC4COc5ccccc5O4)CC3)[nH]c2cc1C (stereo not drawn) | 746 | -8.3% (inactive) | -2.5% (inactive) | 92% | -56.9% (inactive) | 107% | -0.433 (inactive) | -1.9e-05 (inactive) | 0.00449 (inactive) | -0.371% (inactive) | -21.4% (inactive) |
| O=C(Nc1ccccc1C(=O)N1CCOCC1)C1CCC(=O)N1C1CCCC1 (stereo not drawn) | 229 | 14.7% (inactive) | 8.7% (inactive) | 79.1% | -48.2% (inactive) | 110% | -0.425 (inactive) | -4.5e-05 (inactive) | 0.00481 (inactive) | 4.86% (inactive) | 7.23% (inactive) |
| O=C1c2ccccc2C(Nc2ccc3c(c2)OCCO3)N1Cc1ccc2c(c1)OCO2 (stereo not drawn) | 597 | 3.4% (inactive) | -2.8% (inactive) | 102% | -14.2% (inactive) | 106% | -0.553 (inactive) | -5e-05 (inactive) | 0.00464 (inactive) | 3.99% (inactive) | 50.1% (active) |
| COc1ccc(N2CCN(C(=O)C(C)(C)Oc3ccc(Cl)cc3)CC2)cc1 | 651 | 5.8% (inactive) | 4.4% (inactive) | 96.2% | 0% (inactive) | 111% | -0.564 (inactive) | -4.3e-05 (inactive) | 0.00674 (inactive) | 2.83% (inactive) | 28.4% (inactive) |
| CC(C)(Oc1ccc(Cl)cc1)C(=O)NCc1ccncc1 | 419 | 5.2% (inactive) | -21% (inactive) | 96.4% | -85.3% (inactive) | 113% | -0.297 (inactive) | -5.5e-05 (inactive) | 0.00503 (inactive) | 11.3% (inactive) | 12.2% (inactive) |
| CCN(CC)S(=O)(=O)c1ccc2c(c1)nc(SCC(=O)NC1CC1)n2-c1ccccc1OC | 531 | -14.3% (inactive) | 9.5% (inactive) | 109% | -137% (inactive) | 125% | -0.598 (inactive) | -7.2e-06 (inactive) | 0.00577 (inactive) | 14.2% (inactive) | 48.2% (inactive) |
| Cn1nnnc1SCc1cn2cccnc2n1 | 227 | 0.3% (inactive) | 9.5% (inactive) | 97.2% | -25.9% (inactive) | 117% | -0.106 (inactive) | 2.9e-05 (inactive) | 0.00615 (inactive) | 9.85% (inactive) | 9.08% (inactive) |
| CC(CN1CCCCC1)OC(=O)c1ccc(Cl)cc1Cl (stereo not drawn) | 585 | 10.3% (inactive) | -8.8% (inactive) | 87.8% | 9.3% (inactive) | 105% | -0.438 (inactive) | 1.5e-06 (inactive) | 0.00424 (inactive) | -18.5% (inactive) | -15.9% (inactive) |
| CC(C)(C)SCCNC(=O)COc1ccc(Cl)cc1 | 237 | 3.4% (inactive) | 19.9% (inactive) | 83.8% | -272% (inactive) | 147% | -0.419 (inactive) | 1.6e-05 (inactive) | 0.00681 (inactive) | -15.2% (inactive) | -2.28% (inactive) |
| C1CCc2nnc(-c3nnc4n3CCCCC4)n2CC1 | 396 | 3% (inactive) | -5.5% (inactive) | 100% | -3.6% (inactive) | 105% | -0.344 (inactive) | -2.9e-05 (inactive) | 0.00555 (inactive) | 11.6% (inactive) | 10.3% (inactive) |
| CCCCNC(=O)C(C#N)c1nc2ccccc2nc1N1CCCC1 (stereo not drawn) | 289 | -6.5% (inactive) | 22.5% (inactive) | 78.4% | 9% (inactive) | 52.3% | -0.235 (inactive) | -1.3e-05 (inactive) | 0.00359 (inactive) | 16.3% (inactive) | 14% (inactive) |
| COc1ccccc1Nc1nc2ccccc2[nH]1 | 654 | 4.7% (inactive) | 4.6% (inactive) | 94.6% | -12.4% (inactive) | 96.8% | -0.427 (inactive) | -3.7e-06 (inactive) | 0.00559 (inactive) | -19.5% (inactive) | -54.9% (inactive) |
| Cc1cccc(Nc2nc3c(c(=O)n(C)c(=O)n3C)n2Cc2ccccc2)c1 | 470 | 7.2% (inactive) | 6.5% (inactive) | 94.7% | -73.5% (inactive) | 106% | -0.588 (inactive) | -2.8e-05 (inactive) | 0.00618 (inactive) | 3.57% (inactive) | 20.4% (inactive) |
